A selection: hits, their analogues and other compounds. The true share with any hit is near 19%.
IL1B secr inh: qHTS for Inhibitors of Inflammasome Signaling: IL-1-beta AlphaLISA Primary Screen. THP-1 LPS/ATP IL-1B secretion, AlphaLISA, 16 h; active compounds read low. activity change, % at 57.5 µM. 360,000 compounds, 4.7% hits. AID 743279, 2014; in the data active means activity change below about -50%; inconclusive means mostly about -30% to -49%
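THP-1 cells pretreated 1 hr with compounds (up to 57.5 uM final), then stimulated with LPS (250 ng/mL final) plus ATP (1.25 mM final); secreted IL-1B measured by AlphaLISA after 16 hr, decreased signal indicating inhibition.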
Giardia killer: Small Molecules that selectively kill Giardia lamblia: qHTS. Giardia lamblia trophozoite viability. activity change, % at 7.66 µM, hits read low. 340,000 compounds, 0.15% hits. AID 540267, 2011; in the data active means activity change below about -80%; inconclusive means between about -30% and that limit;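 further: parasites exposed to compound for two days anaerobically before the ATP read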
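Luminescence from cellular ATP indicates surviving trophozoites (100 cells/well) following 48 hrs anaerobic compound treatment at 37 deg C; signal develops 15-30 min at room temperature.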
DT40 TDP1 CPT: qHTS for Inhibitors of human tyrosyl-DNA phosphodiesterase 1 (TDP1): qHTS in cells in presence of CPT. Potency, µM (doses to about 46.2 µM), for the others: at the top dose activity change, negative = growth inhibition, hits mostly inhibitors. 420,000 compounds, 12% hits. chicken DT40 Tdp1-/-;hTDP1 cells + 20 nM CPT, ATP luminescence, 48 h; further: potency means the concentration at half of the fitted maximal effect; nearly all actives have a fitted effect of over 55% in size
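Chicken DT40 Tdp1-/- cells complemented with human TDP1, 400 cells/well, exposed to compounds plus 20 nM camptothecin for at least 48 h at 37 C; viability read as ATP content by CellTiter-Glo luminescence.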
DT40 TDP1 no CPT: qHTS for Inhibitors of human tyrosyl-DNA phosphodiesterase 1 (TDP1): qHTS in cells in absence of CPT | DT40 Tdp1-/- hTDP1 cells, no CPT, ATP luminescence, 48 h | Potency, µM (titrated, usually from 46.2 µM), for the others: top-dose activity change, negative = growth inhibition, actives largely listed as inhibitors | 420,000 compounds, 15% hits; further: potency means the concentration at half of the fitted maximal effect; nearly all actives have a fitted effect of over 55% in size
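Seeded 400 DT40-hTDP1 cells/well (vehicle DMSO, no 20 nM CPT); pinned compounds; ≥48 hr at 37 °C; CellTiter-Glo luminescence as viability measure.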
ELG1 repair inh: qHTS screen for small molecules that inhibit ELG1-dependent DNA repair in human embryonic kidney (HEK293T) cells expressing luciferase-tagged ELG1; Potency, µM (top dose mostly 46.1 µM), for inactives: at the top dose activity change, negative = inhibition, most hits filed as inhibitors; AID 504467, 2011; HEK293T ELG1-luciferase reporter, luminescence, 16 h; DNA damage induced by 5-fluorouridine; 330,000 compounds, 2.3% hits; further: potency means the concentration at half of the fitted maximal effect; nearly all actives have a fitted effect of over 55% in size
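Step one: seed 2,000 cells per well. Step two: pin-transfer compound or DMSO alongside 5-fluorouridine. Step three: incubate 16 hr, 37 °C, 5% CO2. Step four: add ONE-Glo, wait 30 min, read luminescence.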
TDP1 block: qHTS Assay for Inhibitors of Tyrosyl-DNA Phosphodiesterase (TDP1); Tyrosyl-DNA phosphodiesterase 1 (Homo sapiens), Q9NUW8; recombinant TDP1, AlphaScreen DNA substrate cleavage; Potency, µM (titrated, usually from 130 µM), for inactives: at the top dose activity change, negative = inhibition, usual class: inhibitors; 350,000 compounds, 0.28% hits; AID 485290, 2010; further: potency means the concentration at half of the fitted maximal effect; nearly all actives have a fitted effect of over 40% in size
Target sequence (Q9NUW8 whole entry, looked up): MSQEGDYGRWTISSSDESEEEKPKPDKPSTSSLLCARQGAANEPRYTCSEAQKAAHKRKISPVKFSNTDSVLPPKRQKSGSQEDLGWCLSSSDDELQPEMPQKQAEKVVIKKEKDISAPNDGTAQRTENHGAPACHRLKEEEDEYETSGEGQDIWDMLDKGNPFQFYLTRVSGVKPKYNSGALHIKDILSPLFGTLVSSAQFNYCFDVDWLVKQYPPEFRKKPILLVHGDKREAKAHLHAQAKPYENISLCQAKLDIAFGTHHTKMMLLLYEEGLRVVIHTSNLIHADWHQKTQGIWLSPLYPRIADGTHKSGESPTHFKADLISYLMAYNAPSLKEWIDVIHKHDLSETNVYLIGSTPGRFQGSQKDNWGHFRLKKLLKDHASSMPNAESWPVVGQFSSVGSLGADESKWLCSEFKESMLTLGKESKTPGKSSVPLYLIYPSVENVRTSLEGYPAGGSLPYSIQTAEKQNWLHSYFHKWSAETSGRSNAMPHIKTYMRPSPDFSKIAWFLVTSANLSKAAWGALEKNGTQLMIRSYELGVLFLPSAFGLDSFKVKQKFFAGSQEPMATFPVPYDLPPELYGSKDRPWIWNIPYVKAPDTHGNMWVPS
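Here, a 5' biotin and 3' phosphotyrosine-FITC DNA oligonucleotide reports Tdp1 activity: intact substrate bridges AlphaScreen beads, while cleavage leaves a 3' phosphate and drops signal. All incubations at room temperature.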
Numbers without * were called inactive; i = inactive; ? = inconclusive; / = no result given; [ ] = remark or other dose. Unless noted, the call rests on the fitted dose curve; in most records, active means well fitted curve in the direction sought with a large enough effect; inconclusive means small, poorly fitted or top-dose-only effect, or another doubt; inactive means no such curve, though single readings can be large; an effect the other way counts as inactive or inconclusive. On the % scale 0 is the no-effect control and ±100 the full control effect.

SMILES | IL1B secr inh | Giardia killer | DT40 TDP1 CPT | DT40 TDP1 no CPT | ELG1 repair inh | TDP1 block
CCCC(O)(CCC)C(=O)NN(C(=O)OC)c1ccccc1 | -1 | -20 | -18% | -8% | -3% | 5%
CCCN(C(=O)C1=COCCO1)c1c(N)n(Cc2ccccc2)c(=O)[nH]c1=O | 5 | -12 | 4% | 3% | -10% | -4%
Cc1ccc(NC(=O)c2cc(C)n(-c3cccc(C)c3)c2C)cc1 | -66* | -14 | ? | 21µM* | ? | 4%
O=C(O)c1ccc(CNCc2ccc(Cl)cc2)s1 | / | / | -7% | -9% | / | -5%
O=C1c2ccccc2C(=O)N1c1ncc(Cc2ccc(Cl)cc2)s1 | 15 | -14 | 18µM* | ? | ? | 5%
CCOC(=O)C1=C[C@@H](C(C)(C)C)N(S(=O)(=O)c2ccc(C)cc2)[C@H]1c1ccc(F)cc1 | 25 | / | 18µM* | 23µM* | / | /
CCc1ccc(NC(=O)C(=O)NCCN2CCN(Cc3ccc([N+](=O)[O-])cc3)CC2)cc1 | 18 | -4 | 10µM* | 9.2µM* | -15% | -1%
CC(C)c1[nH]nc2c1C(c1cccs1)C(C#N)=C(N)O2 (stereo not given) | -86* | 9 | ? | ? | -19% | 3%
CC(c1ccncn1)N(C)Cc1nc(Cc2ccccc2F)no1 (stereo not given) | 16 | -7 | 5% | 0% | 0% | -4%
c1ccc2oc(-c3csc(NCC4CCCO4)n3)cc2c1 (stereo not given) | -26 | 14 | ? | ? | ? | 4%
Cc1nn(-c2ccc(N3CCCCC3)nn2)c(C)c1CCC(=O)Nc1ccc(F)cc1F | / | / | 16µM* | 18µM* | / | 7%
CCSc1ccc([C@@H]2[C@@H]3C(=O)N(CC)C(=O)[C@@H]3[C@]3(C(=O)OC)CCCCN23)cc1 | 13 | -3 | 16µM* | 23µM* | -4% | -2%
Cc1ccc(S(=O)(=O)Oc2ccc(/C=C3\N=C(c4cccc(C)c4)OC3=O)cc2)cc1 | 24 | 11 | 3% | 12% | 3% | 3%
Cc1cc(C)c(S(=O)(=O)c2ccccc2C)c(SCC(C)C)n1 | 10 | 10 | ? | 23µM* | 1% | -3%
COc1cccc(CNc2nc(NC(C)C)nc3ccsc23)c1 | -23 | / | 23µM* | ? | / | /
CCOc1ccccc1NC(=O)Nc1ccc(Cl)cc1 | -3 | -6 | ? | ? | 19% | -3%
C#CCN(C(=O)CC1C(=O)NCCN1C/C=C/c1ccccc1)C1CCCCC1 (stereo not given) | -8 | 2 | 14% | -13% | 4% | 9%
Cc1ccc(Nc2nc(CSc3nnc(-c4ccccc4)n3C)cs2)cc1 | ? | -27 | 21µM* | ? | ? | 8%
CCOC(=O)C1(Cc2cccc(OC)c2)CCN(Cc2cccn2-c2nccs2)CC1 | -77* | 1 | ? | ? | ? | 3%
C[C@@H]1CN([C@@H](C)CO)S(=O)(=O)c2ccc(Br)cc2O[C@H]1CN(C)Cc1ccccn1 | 10 | / | 15µM* | 23µM* | / | /
CC(C)(C)NC(=O)CC1C[C@H](C(=O)N2CCOCC2)[C@@]2(C)c3[nH]c4ccccc4c3CCN2C1=O (stereo not given in full) | 2 | -11 | -10% | -8% | 14% | 0%
Cc1scc(-c2n[nH]c(=S)n2C(C)c2ccccc2)c1C (stereo not given) | 8 | -9 | ? | 16µM* | -1% | 3%
CC(C)C[C@H]1CN(CCCC[C@@H]2CNC(=O)C(=O)N2CCc2ccccc2)C(=O)C(=O)N1Cc1ccccc1 | -4 | / | 0% | -9% | / | /
CCCSc1nc(C)cc(C)c1S(=O)(=O)c1ccccc1C | 3 | -15 | 16µM* | 7.3µM* | -26% | -1%
COc1ccc2[nH]c3c(NCCCN4CCCC4=O)ncnc3c2c1 | 9 | 4 | 0% | 4% | ? | 1%
SMILES | IL1B secr inh | Giardia killer | DT40 TDP1 CPT | DT40 TDP1 no CPT | ELG1 repair inh | TDP1 block
C#CCCCO/N=C1/C[C@@H](O)[C@@H](O)[C@@H]2[C@@H]3C(=O)N(C[C@@H]4CCCO4)C(=O)[C@H]3CC[C@H]12 | / | / | / | / | / | 2%[21 µM]
O=C(CSc1nc2ncc(Cl)cc2[nH]1)NCC(=O)Nc1ccc(F)c(F)c1F | 23 | -12 | -7% | 7% | -3% | 2%
O=C(Cn1c(=O)oc2cc(Cl)ccc21)Nc1cccc(C(F)(F)F)c1 | / | / | 18µM* | 18µM* | / | 3%
CCOC(=O)c1cnn(-c2ccc(NS(=O)(=O)c3ccc(Cl)cc3)cc2)c1C(F)(F)F | -3 | -14 | ? | ? | 23µM* | 4%
N#Cc1cccc(S(=O)(=O)NCc2nnc3ccccn23)c1 | 0 | 12 | -2% | 3% | 13% | 0%
Cc1noc(/C=C/c2ccco2)c1S(=O)(=O)N1CCC(C(=O)NC(C)c2ccccc2)CC1 (stereo not given) | -14 | 6 | -27% | ? | ? | 0%
O=c1cc(N2CCCCC2)c(-c2ccccc2)nn1Cc1ccc(Cl)cc1Cl | -2 | 5 | ? | 18µM* | -9% | 1%
Cc1cc(F)ccc1C(O)c1ncc(-c2ccccc2C(F)(F)F)[nH]1 (stereo not given) | -15 | / | -25% | -26% | / | /
Cn1c(=O)c2c(ncn2CC(=O)OCC(=O)c2ccc(F)c(F)c2)n(C)c1=O | 15 | 5 | -17% | 4% | 9% | 4%
Cc1ccc2[nH]c(=O)c3cc(C(=O)NCC4CCCO4)sc3c2c1 (stereo not given) | -81* | -7 | -10% | ? | 0% | -3%
COc1ccc(CNC(=O)CCCCCNc2nc(=S)[nH]c3ccccc23)cc1 | -16 | -9 | ? | 10µM* | ? | 8%
COCCn1c(=O)sc2ccccc2c1=O | 65 | 4 | 21µM* | ? | 6% | -3%
Nc1nonc1-n1nnc(C(=O)N/N=C/c2ccc(O)cc2)c1CN1CCCCCC1 | 19 | 0 | -6% | -2% | / | /
Cn1c(=O)c2cc(NC(=O)Cc3cccnc3)ccc2n1-c1ccc2ccccc2c1 | -8 | / | 15µM* | 15µM* | / | /

Compound activity from PubChem BioAssay.
